Screening data deposited in PubChem BioAssay by National Center for Advancing Translational Sciences (NCATS).
DT40 TDP1 no CPT – qHTS for Inhibitors of human tyrosyl-DNA phosphodiesterase 1 (TDP1): qHTS in cells in absence of CPT | DT40 Tdp1-/- hTDP1 cells, no CPT, ATP luminescence, 48 h | Potency, µM (top dose mostly 46.2 µM), inactives show top-dose activity change, negative = growth inhibition, actives largely listed as inhibitors | 420,000 compounds, 15% hits; also: potency is read from the fitted curve at half-maximal effect; nearly all actives have a fitted effect of over 55% in size
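Cells were dispensed at 400 per well, compounds added by pin tool, plates incubated ≥48 hr at 37 °C, then CellTiter-Glo added for 30 min at room temperature before luminescence reading. Line: DT40 Tdp1-/- complemented with hTDP1; camptothecin omitted.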
Giardia killer – Giardia lamblia killing; AID 540267; activity change, % at 7.66 µM, hits read low; Giardia lamblia trophozoite viability; 340,000 compounds, 0.15% hits; in the data active = activity change below about -80%; inconclusive = between about -30% and that limit;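 also: parasites exposed to compound for two days anaerobically before the ATP read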
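Luminescent ATP signal served as the viability read-out, measured 15-30 min after adding ATP detection reagent to trophozoites that had been incubated with compounds for 48 hrs at 37 deg C anaerobically at 100 cells/well.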
TDP1 inh – inhibitors of human tyrosyl-DNA phosphodiesterase TDP1; Q9NUW8; recombinant TDP1, AlphaScreen DNA substrate cleavage; Potency, µM (highest dose often 130 µM), inactives show top-dose activity change, negative = inhibition, actives largely listed as inhibitors; 350,000 compounds, 0.28% hits; AID 485290; also: potency is read from the fitted curve at half-maximal effect; nearly all actives have a fitted effect of over 40% in size
Target sequence (Q9NUW8 whole entry, looked up): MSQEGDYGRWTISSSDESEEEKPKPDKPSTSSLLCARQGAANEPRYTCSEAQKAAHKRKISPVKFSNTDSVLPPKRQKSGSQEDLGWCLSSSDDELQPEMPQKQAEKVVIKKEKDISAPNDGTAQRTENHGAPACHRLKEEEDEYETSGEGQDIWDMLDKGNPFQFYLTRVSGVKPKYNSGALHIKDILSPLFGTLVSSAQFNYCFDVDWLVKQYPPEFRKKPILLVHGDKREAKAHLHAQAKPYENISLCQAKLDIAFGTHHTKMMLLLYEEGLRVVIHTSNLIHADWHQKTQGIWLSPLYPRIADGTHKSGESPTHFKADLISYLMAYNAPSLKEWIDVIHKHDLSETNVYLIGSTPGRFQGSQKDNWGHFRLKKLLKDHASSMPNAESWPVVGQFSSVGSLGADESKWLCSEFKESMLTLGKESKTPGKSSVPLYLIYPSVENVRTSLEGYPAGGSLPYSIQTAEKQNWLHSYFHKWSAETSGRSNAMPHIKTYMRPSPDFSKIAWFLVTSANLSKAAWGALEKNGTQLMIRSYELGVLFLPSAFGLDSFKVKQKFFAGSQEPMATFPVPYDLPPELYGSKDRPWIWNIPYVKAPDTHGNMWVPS
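Recombinant human Tdp1 (E. coli-expressed, 1 nM final) preincubated with compounds 15 min at room temperature, then 5'-biotin/3'-phosphotyrosine-FITC DNA substrate (15 nM final) added for 5 min. AlphaScreen beads (10 ug/ml final) added 10 min; cleavage lowers signal.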
DT40 TDP1 CPT – growth inhibition of DT40 Tdp1-/-;hTDP1 cells with camptothecin (screen for TDP1 inhibitors). chicken DT40 Tdp1-/-;hTDP1 cells + 20 nM CPT, ATP luminescence, 48 h. Potency, µM (titrated, usually from 46.2 µM), without a hit: top-dose activity change, negative = growth inhibition, hits mostly inhibitors. 420,000 compounds, 12% hits; also: potency is read from the fitted curve at half-maximal effect; nearly all actives have a fitted effect of over 55% in size
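Cell growth measured by CellTiter-Glo luminescence after a minimum 48 h, 37 C compound exposure with 20 nM CPT in Tdp1-knockout DT40 cells stably expressing hTDP1, seeded 400/well; qHTS titration format.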
IL-1B inflam inh – inflammasome signaling inhibition, IL-1 beta readout | 360,000 compounds, 4.7% hits | activity change, % at 57.5 µM | AID 743279 | THP-1 LPS/ATP IL-1B secretion, AlphaLISA, 16 h; active compounds read low; in the data active = activity change below about -50%; inconclusive = mostly about -30% to -49%
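Secreted IL-1B measured by AlphaLISA bead assay after 16 h compound exposure of THP-1 cells; compounds (final up to 57.5 uM) added 1 h before LPS (250 ng/mL) and ATP (1.25 mM) stimulation; lower signal means less secretion.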
ELG1 DNA repair – ELG1-dependent DNA repair inhibition | HEK293T ELG1-luciferase reporter, luminescence, 16 h; DNA damage induced by 5-fluorouridine | Potency, µM (doses to about 46.1 µM), inactives show at the top dose activity change, negative = inhibition, usual class: inhibitors | 330,000 compounds, 2.3% hits | AID 504467; also: potency is read from the fitted curve at half-maximal effect; nearly all actives have a fitted effect of over 55% in size
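HEK293T cells expressing luciferase-tagged ELG1 (2,000/well) received 5-Fluorouridine plus compound or DMSO for 16 hr at 37 °C. Luciferase was read by ONE-Glo luminescence after 30 min at room temperature.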
* hit, by the source's call; ? = inconclusive; nt = no result given; ! = not active in a repeat; [ ] = another dose, or the depositor's remark. This is a sample that favours compounds with a hit; in the whole collection about 19% have one here. Unless noted, calls follow the shape of the dose curve; as a rule, active = well fitted curve in the direction sought with a large enough effect; inconclusive = small, poorly fitted or top-dose-only effect, or another doubt; inactive = no such curve, though single readings can be large; an effect the other way counts as inactive or inconclusive. % is scaled to controls: 0 for no effect and ±100 for the full control effect.

SMILES	DT40 TDP1 no CPT	Giardia killer	TDP1 inh	DT40 TDP1 CPT	IL-1B inflam inh	ELG1 DNA repair
COC(=O)c1c(-c2ccc(Cl)cc2)noc1N1CCN(c2cc(C)ccc2C)CC1	21µM*	nt	8%	15µM*	nt	nt
COc1cccc(/C=C/c2nc3ccccc3c(=O)n2-c2ccc(C)c(C)c2)c1OC	8.2µM*	nt	3%	10µM*	nt	nt
CCc1ccc2c(c1)NC(=O)C2(C)Cc1ccccc1 (stereo unspecified)	?	nt	nt	?	25	nt
CC1(C)CC(=O)C=C(c2n[nH]nc2C2=CCCCC2)C1	-17%	nt	nt	-15%	-12	nt
Cc1ccc(NC(=O)CCc2c(C)nn(-c3ccc(N4CCCCC4)nn3)c2C)cc1	-18%	20	6%	?	-2	?
CC(C)C(NC(=O)c1ccco1)C(=O)OCC(=O)Nc1ccc(C(N)=O)cc1 (stereo unspecified)	-27%	18	0%	-7%	7	-2%
O=C(CCC(=O)Nc1ccc(Br)cc1)N/N=C/c1cc([N+](=O)[O-])ccc1O	?	18	4%	23µM*	113	9.2µM*
Nc1cc(OCc2ccccc2)ccc1OCc1ccccc1	-20%	-10	nt	?	-9	nt
O=C(O)C(=Cc1ccnc2ccccc12)C(=O)O	-13%	nt	nt	-15%	-11	nt
C=CCN1C(=O)N(c2ccccc2)C(=O)C1CC(=O)Nc1ccc(OC)cc1 (stereo unspecified)	7%	-11	nt	13%	-17	9%
CCN(CC)c1ccc(/C=C(\C#N)C(=O)NCc2ccccc2)cc1	?	-7	nt	-3%	?	?
CCOC(=O)c1ccc2c(c1)n(CC)c(/C=C/Nc1ccccc1)[n+]2CC	12µM*	-5	4%	18µM*	0	?
COc1ccc(NC2=Nc3ccccc3N3C2=Nc2c(c(C)nn2-c2ccc(C)cc2)C3c2cccnc2)cc1 (stereo unspecified)	?	-9	1%	21µM*	-8	7%
Cn1c(=O)n(C)c2cc(NC(=O)CSc3nnc(-c4ccccc4O)n3-c3ccccc3)ccc21	?	0	8%	18µM*	-9	-10%
COCCN1CCCC(CNCc2cn(C)nc2-c2ccc(Oc3ccccc3)cc2)C1 (stereo unspecified)	5.8µM*	0	-5%	18µM*	-51*	-9%
O=C1c2ccccc2[C@@H]2C[C@@H](O)[C@H](Nc3ccccc3)CCN12	-11%	-4	1%[56.1 µM]	13%	40	?
Cc1cc(C)c(NC(=O)CCN2CCN(Cc3ccccc3)CC2)c(C)c1	16µM*	-4	nt	?	-3	nt
O=C(NCc1ccccc1)c1ccc(NC(=O)C2CCCO2)cc1 (stereo unspecified)	10%	0	5%	-18%	-17	10%
O=C(Nc1ccc2c(c1)OCCO2)C(c1ccccc1F)n1c(=O)c(-c2ccco2)nc2ccccc21 (stereo unspecified)	?	nt	nt	8.2µM*	-14	nt
COc1ccc(CNC(=O)c2ccc(CS(=O)(=O)c3ccc(Br)cc3)o2)cc1	23µM*!	14	2%	23µM*	-22	-8%
C[C@@H]1CN(Cc2ccc3c(c2)CN(Cc2nc(-c4ccccc4)cs2)CCO3)C[C@H](C)O1	23µM*	nt	nt	-7%[9.04 µM]	nt	nt
COc1cccc2cc(C(=O)Nc3ccccc3C)/c(=N/NS(=O)(=O)c3ccccc3)oc12	21%	-11	5%	-6%	-2	11%
COc1ccc(-c2ccc(C(=O)NCc3ccc(C(F)(F)F)cc3)c3occc23)c(C)c1	16µM*	nt	nt	18µM*	-22	nt
COc1nc(-c2cccs2)cc(-c2ccc(C)cc2)c1C#N	13µM*	9	nt	10µM*	35	-2%
CCOC(=O)c1ccc(Nc2nc(N)c3cc(OC)c(OC)cc3n2)cc1	21µM*	?	-2%[12.3 µM]	7.3µM*	-10	-24%
SMILES	DT40 TDP1 no CPT	Giardia killer	TDP1 inh	DT40 TDP1 CPT	IL-1B inflam inh	ELG1 DNA repair
CCOC(=O)c1sc2ncn(CC(=O)Nc3ccc(C)cc3Br)c(=O)c2c1C	5%	nt	3%	1%	nt	nt
Cc1ccc(NC(=O)c2oc3ccccc3c2NC(=O)C2CCCO2)cc1C (stereo unspecified)	8.2µM*	25	4%	10µM*	-5	?
CC(C)CCNC(=O)c1onc(CSc2ccccc2)c1C(=O)NCCC(C)C	?	-13	nt	23µM*	-2	nt
Cc1cc(NC(=O)c2cccnc2)ccc1Br	1%	-22	nt	-15%	-6	?
O=S(=O)(NC1=NCCCCC1)c1cc(F)ccc1F	-11%	-2	1%	-18%	23	?
O=C(NNS(=O)(=O)c1ccccc1)c1cnn(-c2ccccc2)c1-n1cccc1	12µM*	-11	3%	8.2µM*	0	-8%
Cc1nn(-c2ccccc2)c(C)c1C=O	-19%	0	5%	-3%	3	-9%
CCOC(=O)c1c(-c2ccccc2)oc2ccc(OCC(O)CNCCN(C)C)cc12 (stereo unspecified)	?	6	nt	16µM*	-103*	?
CO[C@@H]1COC(=O)C/C=C\[C@@H](C)COC(=O)[C@H](Cc2ccccc2)NC(=O)C/C=C\[C@H]1C	nt	nt	-1%[21 µM]	nt	nt	nt
Cc1cccc(N2CCN(C(=O)c3ccc(S(=O)(=O)N(C)c4ccccc4)cc3)CC2)c1C	4.6µM*	-10	-3%	5.8µM*	-18	?
Cc1cc(Cl)c2oc(C(=O)N(C)CCCCN3CCOCC3)c(C)c2c1	?	23	3%	-19%	-7	-1%
CCN(CC)c1ccc(S(=O)(=O)N2CCOCC2)cc1NC(=O)CSC(=S)N1CCCC1	10µM*	-11	6%	18µM*	?	?
Cc1cccc(N2CCN(C(=O)c3cc(S(=O)(=O)N(C)C)ccc3N3CCCC3)CC2)c1C	?	-3	3%	?	-58*	?
COc1ccccc1-c1sc2ccccc2c1-c1cnc(N2CCOCC2)nc1	?	nt	nt	-7%	0	nt
CC1C(=O)N(Cc2cn(CCC3OCCCO3)nn2)CCS(=O)(=O)N1Cc1ccc(-c2ccc(F)nc2)cc1 (stereo unspecified)	13µM*	nt	nt	?	28	nt
CC(C)NC(=S)NN=C1CCC(c2ccccc2)CC1 (stereo unspecified)	16µM*	5	7%	?	10	-2%
Cc1ccc(NS(=O)(=O)c2ccc(Br)s2)cc1S(=O)(=O)N1CCOCC1	-15%	-6	6%	7%	23	-6%
CC(C)(C)c1cc(NCc2ccccn2)n2ncc(-c3ccccc3)c2n1	4.6µM*	11	7%	2.6µM*	0	4%
